The record followed here is PubChem BioAssay (NCATS).

For assay [1], the target named is Glucocorticoid receptor (Homo sapiens) (UniProt P04150). In words: qHTS assay for small molecule agonists of glucocorticoid receptor signaling (AID 588532; active means well fitted curve in the direction sought with a large enough effect in the signal ratio, with a control signal flat; the % refers to the signal ratio;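 further: 100% = dexamethasone at 0.1 µM and 0% = DMSO only wells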). Conditions: HeLa MMTV-bla, beta-lactamase ratio, agonist, 18 h; stronger effect = higher value; percent of dexamethasone control, DMSO zero. A digest of the protocol: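 Cells were plated and rested 3-5 h at 37 C, compounds were added in titration and incubated 18 h, then CCF4 substrate was loaded for 2 h at RT before reading blue/green fluorescence. EC50 came from Hill-equation fitting.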
A general note: Quantitative high-throughput screening tests each substance at several concentrations.

The target is the same in assay [2]. Nature of the assay: qHTS assay for small molecule antagonists of glucocorticoid receptor signaling (AID 588533; active means well fitted inhibition curve with a large enough effect in the signal ratio, with a control signal flat, not every such curve was filed as active; the % refers to the signal ratio; further: on the % scale 0 is the no-effect control and ±100 the full control effect). As to conditions: HeLa MMTV-bla, GRE beta-lactamase ratio, antagonist mode, 18 h; series mostly up to 76.8 µM. A digest of the protocol: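 Antagonist-mode qHTS: compound titrations added to GRE-bla HeLa cells, then dexamethasone 2 nM final; 18 h, 37 C. CCF4 FRET fluorescence normalized to dexamethasone and DMSO; IC50 from Hill fit.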

Assay [3] in a line: qHTS assay for small molecule antagonists of peroxisome proliferator-activated receptor delta signaling (AID 588535; active means well fitted inhibition curve with a large enough effect in the signal ratio, with a control signal flat, not every such curve was filed as active; the % refers to the signal ratio;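 on max response: cells co-treated with a PPAR-delta agonist as stimulator during compound exposure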). Conditions: HEK293T PPARd-UAS-bla, beta-lactamase FRET ratio, 18 h; 460 nm channel. The method, boiled down: (§1)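 Beta-lactamase reporter read-out (405 nm excitation, 460/530 nm emission) after CCF4 loading for 2 hrs at RT. HEK293T PPAR-delta-UAS-bla cells, 2% charcoal/dextran FBS, compounds for 18 hrs at 37 C. Hill fit gave IC50 and efficacy.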

Assay [4] has as its target Peroxisome proliferator-activated receptor delta (Homo sapiens) (UniProt Q03181). Described as above. Conditions: HEK293T PPARd-UAS-bla, beta-lactamase FRET ratio, 18 h; series mostly up to 76.7 µM. The method, boiled down:
as §1

The target in assay [5] is Peroxisome proliferator-activated receptor gamma (Homo sapiens) (UniProt P37231). Nature of the assay: qHTS assay for small molecule agonists of peroxisome proliferator-activated receptor gamma signaling (AID 588536; active means well fitted curve in the direction sought with a large enough effect in the signal ratio, with a control signal flat, not every such curve was filed as active; the % refers to the signal ratio;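 further: 0% = DMSO basal wells and 100% = rosiglitazone at 2 µM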). Conditions: HEK293 PPARg-UAS-bla, beta-lactamase ratio, 16 h, percent of rosiglitazone response, DMSO as zero; series mostly up to 76.7 µM. A digest of the protocol: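 Cells were plated and held 6–6.5 h at 37 C, then compounds were added as a titration series. After a further 16 h, CCF4 dye was loaded for 2 h at room temperature and emission at 460/530 nm recorded.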

Assay [6] deals with Vitamin D3 receptor (Homo sapiens) (UniProt P11473). In words: qHTS assay for small molecule antagonists of vitamin D receptor signaling (AID 588541).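 Further: receptor activated by calcitriol during compound treatment; on the % scale 0 is the no-effect control and ±100 the full control effect.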 Conditions: HEK293T VDR-UAS-bla, beta-lactamase ratio, antagonist mode; series mostly up to 76.7 µM. A digest of the protocol:
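VDR-UAS-bla HEK293T cells in 2% charcoal-stripped FBS were stimulated with 1-alpha,25-dihydroxyvitamin D3 (3 nM final) plus compound for 16 h at 37 C. The beta-lactamase CCF4 readout was normalized to 50 nM agonist and DMSO, and Hill fits gave IC50.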

For assay [7] the target is unchanged. In words: qHTS assay for small molecule agonists of vitamin D receptor signaling (AID 588543).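 Further: 0% = DMSO basal and 100% = reference agonist control.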 Conditions: HEK293T VDR-UAS-bla, beta-lactamase ratio, 16 h; series mostly up to 76.8 µM. The method, boiled down: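 Reporter cells (HEK293T, VDR-UAS-bla) were seeded in medium with 2% charcoal-stripped serum and incubated 5 h, then compounds in concentration series were added for 16 h at 37 °C. Stimulation was scaled between DMSO basal and 50 nM 1α,25-dihydroxyvitamin D3.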

Assay [8] in a line: qHTS assay for small molecule agonists of retinoid X receptor alpha signaling (AID 588544).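 On activation: 0% = DMSO basal wells and 100% = reference agonist.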 As to conditions: HEK293T RXRa-UAS-bla, beta-lactamase reporter, 18 h; 530 nm emission.
For assay [9], the target named is Retinoic acid receptor RXR-alpha (Homo sapiens) (UniProt P19793). The description is as above. Conditions: HEK293T RXRa-UAS-bla, beta-lactamase reporter, 18 h; series mostly up to 76.7 µM.
Assay [10] addresses Thyroid hormone receptor beta (Homo sapiens) (UniProt P10828). In words: qHTS assay for small molecule agonists of thyroid hormone receptor beta signaling (AID 588545). Conditions: TR-UAS-bla GripTite HEK 293, beta-lactamase ratio, agonist mode, 18 h, percent of T3 response, DMSO as zero; series mostly up to 76.7 µM. The method, boiled down: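 Agonist activity was read as beta-lactamase CCF4 fluorescence (405 ex, 460/530 em), scaled between DMSO (0%) and 10 nM T3 (100%), then Hill-fitted for EC50 and efficacy. HEK 293 TR-UAS-bla cells in 2% charcoal/dextran FBS medium were exposed 18 h at 37 C.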

Assay [11] can be described thus: qHTS assay for small molecule antagonists of retinoid X receptor alpha signaling (AID 588546; active means well fitted inhibition curve with a large enough effect in the signal ratio, with a control signal flat, not every such curve was filed as active; the % refers to the signal ratio;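 further: cells stimulated with 9-cis-retinoic acid as agonist; on the % scale 0 is the no-effect control and ±100 the full control effect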). As to conditions: HEK293T RXRa-UAS-bla, beta-lactamase ratio, antagonist mode; measured here: W530 green channel, cytotoxicity proxy. A digest of the protocol:
(§2)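 Beta-lactamase reporter inhibition, read as CCF4 fluorescence ratio (ex 405, em 460/530 nm) after 2 h at RT. HEK293T UAS-bla cells, 2500/well, were stimulated with 9-cis-RA at 500 or 100 nM final alongside test compound for 18 h at 37 C.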

For assay [12], the target named is Retinoic acid receptor RXR-alpha (Homo sapiens) (UniProt P19793). The assay is described as above. As to conditions: HEK293T RXRa-UAS-bla, beta-lactamase ratio, antagonist mode. A digest of the protocol: as §2
The target of assay [13] is Thyroid hormone receptor beta (Homo sapiens) (UniProt P10828). Nature of the assay: qHTS assay for small molecule antagonists of thyroid hormone receptor beta signaling (AID 588547; active means well fitted inhibition curve with a large enough effect in the signal ratio, with a control signal flat, not every such curve was filed as active; the % refers to the signal ratio;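 further: cells stimulated with 0.4 nM T3 agonist during compound exposure; on the % scale 0 is the no-effect control and ±100 the full control effect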). As to conditions: TR-UAS-bla HEK293, beta-lactamase ratio, antagonist mode, 18 h. The method, boiled down: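 TR-UAS-bla GripTite HEK293 cells in 2% charcoal/dextran FBS medium; compounds 0.59 nM to 92 uM with T3 at 0.4nM final, 18 h at 37 C. Beta-lactamase read by CCF4 fluorescence (460/530 nm); Hill fits gave IC50 and efficacy.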

The target of assay [14] is Voltage-gated inwardly rectifying potassium channel KCNH2 (Homo sapiens) (UniProt Q12809). In words: qHTS Assay for Small Molecule Inhibitors of the Human hERG Channel Activity (AID 588834; active means well fitted inhibition curve with a large enough effect;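 further: top concentration of the series differs between compounds; on the % scale 0 is the no-effect control and ±100 the full control effect; lower thallium flux fluorescence means stronger hERG block; nearly all actives have a fitted effect of over 50% in size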). Conditions: U2OS BacMam hERG, FluxOR thallium flux fluorescence; series mostly up to 92.2 µM. A digest of the protocol: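 Step 1: BacMam hERG transduction of U2OS, 4 hrs RT. Step 2: overnight 37 °C, plate 2000 cells/well, 4 hr. Step 3: FluxOR load, compound 10 min, stimulate, read fluorescence.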

A short description of assay [15]: qHTS assay for small molecule agonists of the antioxidant response element (ARE) signaling pathway (AID 651741; active means well fitted activation curve with a large enough effect in the signal ratio; the % refers to the signal ratio; further: % of control where 0% means no effect). Conditions: HepG2 ARE-bla reporter, beta-lactamase FRET ratio, 16 h; series mostly up to 96 µM. A digest of the protocol:
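HepG2 ARE-bla reporter cells, 2,000/well; 5 h settle at 37 C/5% CO2; compound pin transfer (23 nL, DMSO); 16 h at 37 C; LiveBLAzer B/G FRET substrate, 2 h RT; fluorescence intensity read.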

Assay [16] is described as follows: qHTS assay for small molecule activators of the p53 signaling pathway (AID 651743; active means well fitted activation curve with a large enough effect in the signal ratio, not every such curve was filed as active; the % refers to the signal ratio; further: % of control where 0% means no effect). As to conditions: HCT-116 p53RE-bla, beta-lactamase FRET ratio, 16 h; stronger effect = higher value. A digest of the protocol:
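Reporter: beta-lactamase driven by p53 response elements, stably integrated in HCT-116 cells. Cells seeded at 4,000/well, 5 h preincubation, compound (DMSO) 16 h at 37 C; B/G FRET substrate 2 h RT; fluorescence intensity read.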

Assay [17] is described as follows: qHTS assay for small molecule activators of the nuclear factor-kappa B (NF-kB) signaling pathway (AID 651749; active means well fitted activation curve with a large enough effect in the signal ratio; the % refers to the signal ratio; further: % of control where 0% means no effect). Conditions: NF-kB-bla ME-180 cells, beta-lactamase FRET ratio, 16 h; stronger effect = higher value. A digest of the protocol: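 NF-kB-bla ME-180 cells, 2,000/well; 23 nL compound or DMSO pinned; 16 hr, 37C/5% CO2; beta-lactamase FRET read-out.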
Assay [18] concerns the target Peroxisome proliferator-activated receptor gamma (Homo sapiens) (UniProt P37231). In words: qHTS assay for small molecule antagonists of peroxisome proliferator-activated receptor gamma signaling (AID 588537; active means well fitted inhibition curve with a large enough effect in the signal ratio, with a control signal flat, not every such curve was filed as active; the % refers to the signal ratio;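 further: reporter cells co-stimulated with 50 nM rosiglitazone agonist during compound treatment; % of control where 0% means no effect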). Conditions: HEK293 PPARg-UAS-bla, beta-lactamase ratio, antagonist mode; series mostly up to 76.8 µM. A digest of the protocol: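 Read-out: CCF4 fluorescence (ex 405, em 460/530 nm) after 2 h at RT. Cells were HEK293 carrying a UAS-bla reporter and treated 16 h at 37 C with compound plus rosiglitazone (50 nM final). Normalized to rosiglitazone and DMSO.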

Molecules are shown by their SMILES. Inconclusive results are not listed. Calls of active or inactive are those of the source. Unless noted, the call rests on the fitted dose curve.

Thyroid hormone receptor beta (Homo sapiens), sequence (P10828 whole entry, looked up): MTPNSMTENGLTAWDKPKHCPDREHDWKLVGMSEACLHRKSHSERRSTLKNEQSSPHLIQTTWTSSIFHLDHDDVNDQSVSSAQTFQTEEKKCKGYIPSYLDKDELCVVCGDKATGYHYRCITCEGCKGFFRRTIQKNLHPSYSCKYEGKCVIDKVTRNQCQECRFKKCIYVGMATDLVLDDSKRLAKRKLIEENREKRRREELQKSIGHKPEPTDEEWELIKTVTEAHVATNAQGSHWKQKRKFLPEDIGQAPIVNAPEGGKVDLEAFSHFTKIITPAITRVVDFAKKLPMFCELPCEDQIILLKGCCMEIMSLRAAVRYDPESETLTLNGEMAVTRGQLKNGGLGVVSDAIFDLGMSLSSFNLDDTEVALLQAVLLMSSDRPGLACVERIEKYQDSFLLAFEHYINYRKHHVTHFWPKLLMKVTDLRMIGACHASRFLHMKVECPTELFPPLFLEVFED
Retinoic acid receptor RXR-alpha (Homo sapiens), sequence (P19793 whole entry, looked up): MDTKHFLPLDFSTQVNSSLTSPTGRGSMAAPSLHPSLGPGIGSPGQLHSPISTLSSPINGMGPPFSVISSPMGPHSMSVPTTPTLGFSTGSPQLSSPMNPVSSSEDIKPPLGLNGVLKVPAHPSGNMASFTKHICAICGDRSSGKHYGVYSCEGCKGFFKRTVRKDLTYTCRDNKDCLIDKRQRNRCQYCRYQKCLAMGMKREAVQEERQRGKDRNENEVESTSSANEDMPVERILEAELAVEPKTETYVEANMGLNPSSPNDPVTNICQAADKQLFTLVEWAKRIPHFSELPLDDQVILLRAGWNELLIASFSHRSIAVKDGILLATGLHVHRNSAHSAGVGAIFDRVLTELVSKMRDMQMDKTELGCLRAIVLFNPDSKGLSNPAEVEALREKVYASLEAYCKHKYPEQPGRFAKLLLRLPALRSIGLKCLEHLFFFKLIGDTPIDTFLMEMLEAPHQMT
Glucocorticoid receptor (Homo sapiens), sequence (P04150 whole entry, looked up): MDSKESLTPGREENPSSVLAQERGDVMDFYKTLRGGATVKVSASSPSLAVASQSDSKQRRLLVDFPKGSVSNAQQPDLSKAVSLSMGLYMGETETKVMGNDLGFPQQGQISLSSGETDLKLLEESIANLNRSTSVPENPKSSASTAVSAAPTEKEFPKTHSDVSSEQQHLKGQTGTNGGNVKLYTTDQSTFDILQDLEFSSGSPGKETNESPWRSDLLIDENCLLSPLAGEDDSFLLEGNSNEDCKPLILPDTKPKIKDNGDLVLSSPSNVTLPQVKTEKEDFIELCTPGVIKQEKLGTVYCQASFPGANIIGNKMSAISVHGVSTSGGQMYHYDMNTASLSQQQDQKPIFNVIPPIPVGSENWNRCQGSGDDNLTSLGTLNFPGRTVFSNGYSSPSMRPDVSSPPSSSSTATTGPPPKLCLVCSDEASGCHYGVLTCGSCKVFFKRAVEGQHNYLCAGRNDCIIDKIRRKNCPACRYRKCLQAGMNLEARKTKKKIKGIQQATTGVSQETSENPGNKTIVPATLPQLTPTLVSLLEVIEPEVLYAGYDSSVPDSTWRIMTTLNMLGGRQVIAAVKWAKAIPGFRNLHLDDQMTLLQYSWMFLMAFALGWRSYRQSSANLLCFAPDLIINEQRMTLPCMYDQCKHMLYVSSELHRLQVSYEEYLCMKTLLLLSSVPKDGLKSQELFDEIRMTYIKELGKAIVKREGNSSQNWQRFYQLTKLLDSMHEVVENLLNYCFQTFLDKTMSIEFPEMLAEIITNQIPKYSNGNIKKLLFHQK
Voltage-gated inwardly rectifying potassium channel KCNH2 (Homo sapiens), sequence (Q12809 whole entry, looked up): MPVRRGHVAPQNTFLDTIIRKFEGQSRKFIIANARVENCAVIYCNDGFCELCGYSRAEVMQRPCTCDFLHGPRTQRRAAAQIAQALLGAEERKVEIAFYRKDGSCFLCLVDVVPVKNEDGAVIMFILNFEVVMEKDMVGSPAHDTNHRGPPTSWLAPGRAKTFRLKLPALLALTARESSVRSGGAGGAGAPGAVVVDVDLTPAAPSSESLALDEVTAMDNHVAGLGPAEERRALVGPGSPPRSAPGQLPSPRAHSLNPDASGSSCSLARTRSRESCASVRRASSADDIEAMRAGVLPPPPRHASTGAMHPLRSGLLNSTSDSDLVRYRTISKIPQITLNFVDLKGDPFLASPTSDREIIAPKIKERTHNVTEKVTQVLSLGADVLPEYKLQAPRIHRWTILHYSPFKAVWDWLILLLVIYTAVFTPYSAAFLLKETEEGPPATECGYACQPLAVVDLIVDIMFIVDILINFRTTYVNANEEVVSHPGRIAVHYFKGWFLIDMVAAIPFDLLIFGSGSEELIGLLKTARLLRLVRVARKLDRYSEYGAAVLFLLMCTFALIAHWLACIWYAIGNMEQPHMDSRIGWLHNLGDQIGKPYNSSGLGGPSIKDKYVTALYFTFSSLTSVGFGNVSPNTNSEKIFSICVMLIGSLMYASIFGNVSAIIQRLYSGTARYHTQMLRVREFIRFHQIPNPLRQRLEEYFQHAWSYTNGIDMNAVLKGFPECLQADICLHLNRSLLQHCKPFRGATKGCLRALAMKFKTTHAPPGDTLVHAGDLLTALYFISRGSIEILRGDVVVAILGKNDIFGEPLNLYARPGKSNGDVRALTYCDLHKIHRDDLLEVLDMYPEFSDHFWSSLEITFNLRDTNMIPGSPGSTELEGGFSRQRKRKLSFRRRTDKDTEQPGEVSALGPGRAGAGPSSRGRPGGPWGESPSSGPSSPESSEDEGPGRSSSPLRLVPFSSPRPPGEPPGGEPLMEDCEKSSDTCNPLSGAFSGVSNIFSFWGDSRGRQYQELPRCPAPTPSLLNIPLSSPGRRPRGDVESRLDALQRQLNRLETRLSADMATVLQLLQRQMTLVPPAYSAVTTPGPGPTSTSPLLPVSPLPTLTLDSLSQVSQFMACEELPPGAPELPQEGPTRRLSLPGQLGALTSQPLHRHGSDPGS
Peroxisome proliferator-activated receptor gamma (Homo sapiens), sequence (P37231 whole entry, looked up): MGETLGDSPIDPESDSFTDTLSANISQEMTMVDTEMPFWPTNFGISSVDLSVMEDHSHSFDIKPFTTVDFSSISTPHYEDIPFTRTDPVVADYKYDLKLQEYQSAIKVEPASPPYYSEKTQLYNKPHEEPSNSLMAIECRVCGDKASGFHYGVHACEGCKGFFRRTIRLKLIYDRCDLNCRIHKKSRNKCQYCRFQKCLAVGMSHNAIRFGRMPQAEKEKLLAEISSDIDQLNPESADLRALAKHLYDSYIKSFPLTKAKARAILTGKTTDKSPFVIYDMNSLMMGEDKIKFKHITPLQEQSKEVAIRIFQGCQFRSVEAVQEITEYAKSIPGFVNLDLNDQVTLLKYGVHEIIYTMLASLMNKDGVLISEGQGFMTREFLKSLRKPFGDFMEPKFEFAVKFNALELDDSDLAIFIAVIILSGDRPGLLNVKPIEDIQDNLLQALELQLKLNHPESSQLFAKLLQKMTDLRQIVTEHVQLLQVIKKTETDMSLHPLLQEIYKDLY
Vitamin D3 receptor (Homo sapiens), sequence (P11473 whole entry, looked up): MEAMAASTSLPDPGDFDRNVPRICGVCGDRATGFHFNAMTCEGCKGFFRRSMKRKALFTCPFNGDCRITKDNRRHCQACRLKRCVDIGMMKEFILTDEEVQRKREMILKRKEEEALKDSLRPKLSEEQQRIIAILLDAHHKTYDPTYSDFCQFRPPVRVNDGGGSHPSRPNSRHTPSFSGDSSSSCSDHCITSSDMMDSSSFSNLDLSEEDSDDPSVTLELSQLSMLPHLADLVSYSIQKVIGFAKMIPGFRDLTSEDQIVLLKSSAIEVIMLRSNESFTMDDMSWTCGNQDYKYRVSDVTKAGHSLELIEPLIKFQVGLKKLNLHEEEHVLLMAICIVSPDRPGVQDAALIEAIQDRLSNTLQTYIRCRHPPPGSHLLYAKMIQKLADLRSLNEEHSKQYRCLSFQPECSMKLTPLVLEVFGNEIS
Peroxisome proliferator-activated receptor delta (Homo sapiens), sequence (Q03181 whole entry, looked up): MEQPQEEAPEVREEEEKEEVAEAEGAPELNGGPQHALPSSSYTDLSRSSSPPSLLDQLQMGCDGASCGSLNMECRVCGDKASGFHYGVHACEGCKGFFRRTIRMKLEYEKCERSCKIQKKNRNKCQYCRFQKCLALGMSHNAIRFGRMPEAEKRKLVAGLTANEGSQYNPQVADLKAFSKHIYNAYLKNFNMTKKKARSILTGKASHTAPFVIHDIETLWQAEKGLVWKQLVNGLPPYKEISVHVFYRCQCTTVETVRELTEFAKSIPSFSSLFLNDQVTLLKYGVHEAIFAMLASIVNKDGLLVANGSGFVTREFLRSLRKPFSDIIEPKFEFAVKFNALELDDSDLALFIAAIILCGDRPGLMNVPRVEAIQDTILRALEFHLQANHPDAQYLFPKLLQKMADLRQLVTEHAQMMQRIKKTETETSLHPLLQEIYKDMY

Regarding `Cc1cc(C(=O)O)ccc1[N+](=O)[O-]`, the activation in [1] is 1.49% (inactive); in [16], -0.415% (inactive). Further, the outcome in [2], in assay [5], in [6], in assay [7], in assay [9] and in [10] was inactive. Besides, the max response in [3] is 13.2%; in assay [8], -3.52%; in [11], -3.81%; in [12] it was 36.9% (inactive). The Potency result in [4], in [14] and in assay [15] was “inactive” throughout. Besides, the activity change % (negative = inhibition) in assay [13] was 7.48% (inactive).
For the compound `CC(O)COC(C)(C)C` (centres undefined), the activation in assay [1] was -7.34% (inactive); in assay [16], -6.33% (inactive); in [17], -0.964% (inactive). For the same compound, the result in [2], in assay [5], in assay [6], in assay [7], in assay [9] and in [10] was inactive. Also, the max response is -1.74% in assay [3], -7.25% in [8], 0.664% in [11] and -2.68% (inactive) in assay [12]. Moreover, in assay [13], the activity change % (negative = inhibition) was -13.8% (inactive). Further, the Potency entry in assay [14] and in assay [15] was “inactive” each time.
In the case of `ICCc1ccccc1`, the figures for the activation in [1], in assay [16] and in [17] were -2.34% (inactive), -3.45% (inactive) and -1.75% (inactive), respectively. Also, the outcome in assay [2], in assay [5], in assay [6], in assay [7], in assay [9] and in [10] was inactive. Moreover, the max response in [3] was 13.6%; in [8], 3.08%; in assay [11] it was -3.71%; in [12], 22.3% (inactive). The activity change % (negative = inhibition) in assay [13] was 3.09% (inactive). For the same compound, the Potency result in assay [14] and in [15] was “inactive” throughout.
Regarding `CC(C)C(C)C`, the activation in [1] is -6.49% (inactive). The result in [2], in [5], in assay [18] and in [9] was inactive. For the same compound, the max response in [8] was -13.5%; in [11], -13.7%; in assay [12] it was -1.83% (inactive). For the same compound, in assay [13], the activity change % (negative = inhibition) is -4.52% (inactive). In assay [14], the Potency result is “inactive”.
Take `C=C(C)C(=O)OC`: the activation in [1] is -3.9% (inactive); in assay [16] it was -0.845% (inactive); in assay [17] it was -2.84% (inactive). Also, the outcome in assay [2], in [5], in assay [18], in assay [9] and in assay [10] was inactive. Also, the max response in assay [3] was -44.8%; in assay [8], -17.1%; in [11] it was -11.6%; in assay [12], -3.12% (inactive). Moreover, the activity change % (negative = inhibition) in assay [13] was -1.4% (inactive). For the same compound, the Potency entry in assay [14] and in assay [15] was “inactive” throughout.
`CC(=O)OCCC(C)C`: the activation in [1] was 4.89% (inactive); in assay [16], -1.24% (inactive). For the same compound, the outcome in assay [2], in assay [5], in assay [18], in assay [9] and in assay [10] was inactive. The figures for the max response in assay [3], in assay [8] and in [11] were -13.3%, -5.59% and -8.93%, respectively. The activity change % (negative = inhibition) in assay [13] is 8.77% (inactive). Besides, the Potency entry in [14] and in [15] was “inactive” throughout.
For the compound `O=[N+]([O-])c1cccc(C(F)(F)F)c1`, the results for the activation in assay [1] and in [16] were -5.05% (inactive) and 2.87% (inactive), respectively. For the same compound, the outcome in assay [2], in assay [5], in assay [6], in [7], in [9] and in [10] was inactive. Besides, the max response in assay [8] is -15.5%; in assay [11] it was -3.15%. For the same compound, the activity change % (negative = inhibition) in [13] is 8.91% (inactive). In addition, the Potency entry in [14] is “inactive”.
`CC/C=C/C#N`: the activation was -1.94% (inactive) in assay [1], -0.654% (inactive) in assay [16] and -2.54% (inactive) in [17]. For the same compound, the max response in assay [3] is 12.5%; in assay [8] it was -6.67%; in assay [11] it was -0.89%. Besides, the Potency entry in [4], in assay [14] and in assay [15] was “inactive” each time. Besides, the outcome in assay [5], in assay [18], in [6], in assay [7], in assay [9] and in assay [10] was inactive. Besides, the activity change % (negative = inhibition) in assay [13] is 3.84% (inactive).
